Reference: the supplement of paper PMC11732987, “Enantioselective OTUD7B fragment discovery through chemoproteomics screening and high-throughput optimisation” (Communications Chemistry, 2025)

Tests used:
Assay in all cases: log2 ratio of Biotin-Ahx-Ub-VS probe labelling (fragment/DMSO); higher = less target engagement (more negative = stronger competition), active = hit call of the paper (q ≤ 0.05, log2 ratio ≤ -1)
Settings in all cases: compound concentration: 200 uM; treatment time: 3 h
OTUD6B = biological target: T1, OTUD6B (UniProt Q8N6M0)
T1 sequence (whole entry): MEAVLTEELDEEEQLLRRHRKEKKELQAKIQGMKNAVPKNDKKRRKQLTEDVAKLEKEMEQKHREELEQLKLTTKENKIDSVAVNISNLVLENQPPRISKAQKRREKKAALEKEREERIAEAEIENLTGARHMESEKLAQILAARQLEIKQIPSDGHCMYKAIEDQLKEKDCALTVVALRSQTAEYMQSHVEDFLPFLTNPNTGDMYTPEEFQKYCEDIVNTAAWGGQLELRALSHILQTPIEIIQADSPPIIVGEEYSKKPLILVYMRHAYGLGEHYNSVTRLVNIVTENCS
Method in brief: (§1)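 HEK293T lysate (495 µg per sample, in Tris/CHAPS/IGEPAL buffer with protease inhibitors) was treated in triplicate with fragment at 200 µM or with DMSO for 3 h. It was then treated with Biotin-Ahx-Ub-VS (0.5 µM final) for 1 h. Labelled DUBs were NeutrAvidin-enriched, digested with LysC and trypsin, and run by diaPASEF LC-MS/MS. Spectronaut label-free quantities were global-median-normalised. Values are average log2 ratios fragment/DMSO by unpaired t-test, using proteins with ≥2 unique peptides.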

OTUD7B = biological target: T2, OTUD7B (UniProt Q6GQQ9)
T2 sequence (whole entry): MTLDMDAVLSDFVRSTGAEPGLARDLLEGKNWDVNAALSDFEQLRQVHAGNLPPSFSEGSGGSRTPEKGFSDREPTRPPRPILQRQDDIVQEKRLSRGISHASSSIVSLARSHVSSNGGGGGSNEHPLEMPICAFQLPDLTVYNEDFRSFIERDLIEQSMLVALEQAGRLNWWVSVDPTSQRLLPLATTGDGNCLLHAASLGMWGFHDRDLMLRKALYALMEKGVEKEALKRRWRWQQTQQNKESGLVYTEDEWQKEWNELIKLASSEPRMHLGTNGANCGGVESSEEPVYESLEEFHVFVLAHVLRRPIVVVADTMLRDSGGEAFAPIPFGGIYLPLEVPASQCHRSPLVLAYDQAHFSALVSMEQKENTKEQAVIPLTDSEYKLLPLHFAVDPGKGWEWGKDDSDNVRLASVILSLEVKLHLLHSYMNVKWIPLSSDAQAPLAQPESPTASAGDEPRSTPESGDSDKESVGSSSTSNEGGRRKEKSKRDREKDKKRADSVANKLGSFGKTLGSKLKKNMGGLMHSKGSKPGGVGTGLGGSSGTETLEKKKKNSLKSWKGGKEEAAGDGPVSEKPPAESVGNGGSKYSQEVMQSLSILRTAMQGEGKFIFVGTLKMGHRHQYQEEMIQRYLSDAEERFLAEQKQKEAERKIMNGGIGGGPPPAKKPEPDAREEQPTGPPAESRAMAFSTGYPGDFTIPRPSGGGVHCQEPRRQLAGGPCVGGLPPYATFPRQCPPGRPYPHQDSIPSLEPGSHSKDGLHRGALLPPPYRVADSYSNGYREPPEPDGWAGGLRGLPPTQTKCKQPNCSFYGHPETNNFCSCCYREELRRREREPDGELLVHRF
Method in brief: as §1

PRPF8 = PRPF8 (UniProt Q6P2Q9)
Method in brief: as §1

PSMD7 = biological target: T3, PSMD7 (UniProt P51665)
T3 sequence (whole entry): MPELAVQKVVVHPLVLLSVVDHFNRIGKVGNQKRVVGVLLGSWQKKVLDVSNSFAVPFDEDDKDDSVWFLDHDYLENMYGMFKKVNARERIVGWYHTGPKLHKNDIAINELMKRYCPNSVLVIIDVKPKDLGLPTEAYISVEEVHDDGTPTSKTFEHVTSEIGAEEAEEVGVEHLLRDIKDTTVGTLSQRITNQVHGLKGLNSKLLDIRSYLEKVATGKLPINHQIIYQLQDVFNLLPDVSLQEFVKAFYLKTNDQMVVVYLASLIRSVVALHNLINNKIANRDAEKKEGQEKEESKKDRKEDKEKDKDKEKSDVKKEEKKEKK
Method in brief: as §1

UCHL1 = UCHL1 (UniProt P09936)
UCHL1, sequence (P09936 whole entry, looked up): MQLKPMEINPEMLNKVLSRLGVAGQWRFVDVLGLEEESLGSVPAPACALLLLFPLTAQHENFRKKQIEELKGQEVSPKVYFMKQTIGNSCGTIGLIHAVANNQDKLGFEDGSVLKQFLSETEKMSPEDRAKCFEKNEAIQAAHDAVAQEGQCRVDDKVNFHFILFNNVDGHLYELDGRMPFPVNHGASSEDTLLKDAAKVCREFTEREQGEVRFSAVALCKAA
Method in brief: as §1

UCHL3 = biological target: T4, UCHL3 (UniProt P15374)
T4 sequence (whole entry): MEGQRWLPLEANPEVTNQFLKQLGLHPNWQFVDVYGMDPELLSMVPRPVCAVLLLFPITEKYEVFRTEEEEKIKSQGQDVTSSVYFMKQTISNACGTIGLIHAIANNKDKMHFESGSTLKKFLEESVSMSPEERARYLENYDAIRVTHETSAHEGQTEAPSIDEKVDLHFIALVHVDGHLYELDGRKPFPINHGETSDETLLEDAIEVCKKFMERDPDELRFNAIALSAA
Method in brief: as §1

UCHL5 = biological target: T5, UCHL5 (UniProt Q9Y5K5)
T5 sequence (whole entry): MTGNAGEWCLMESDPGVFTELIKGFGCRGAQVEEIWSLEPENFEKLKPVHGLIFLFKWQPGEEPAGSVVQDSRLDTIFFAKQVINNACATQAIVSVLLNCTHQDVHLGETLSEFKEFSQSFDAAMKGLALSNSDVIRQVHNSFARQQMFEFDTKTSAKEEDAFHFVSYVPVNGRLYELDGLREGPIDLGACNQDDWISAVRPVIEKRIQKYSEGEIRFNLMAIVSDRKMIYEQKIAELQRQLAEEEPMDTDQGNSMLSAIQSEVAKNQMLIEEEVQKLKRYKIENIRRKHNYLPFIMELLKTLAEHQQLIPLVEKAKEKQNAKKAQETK
Method in brief: as §1

USP10 = USP10 (UniProt Q14694)
USP10, sequence (Q14694 whole entry): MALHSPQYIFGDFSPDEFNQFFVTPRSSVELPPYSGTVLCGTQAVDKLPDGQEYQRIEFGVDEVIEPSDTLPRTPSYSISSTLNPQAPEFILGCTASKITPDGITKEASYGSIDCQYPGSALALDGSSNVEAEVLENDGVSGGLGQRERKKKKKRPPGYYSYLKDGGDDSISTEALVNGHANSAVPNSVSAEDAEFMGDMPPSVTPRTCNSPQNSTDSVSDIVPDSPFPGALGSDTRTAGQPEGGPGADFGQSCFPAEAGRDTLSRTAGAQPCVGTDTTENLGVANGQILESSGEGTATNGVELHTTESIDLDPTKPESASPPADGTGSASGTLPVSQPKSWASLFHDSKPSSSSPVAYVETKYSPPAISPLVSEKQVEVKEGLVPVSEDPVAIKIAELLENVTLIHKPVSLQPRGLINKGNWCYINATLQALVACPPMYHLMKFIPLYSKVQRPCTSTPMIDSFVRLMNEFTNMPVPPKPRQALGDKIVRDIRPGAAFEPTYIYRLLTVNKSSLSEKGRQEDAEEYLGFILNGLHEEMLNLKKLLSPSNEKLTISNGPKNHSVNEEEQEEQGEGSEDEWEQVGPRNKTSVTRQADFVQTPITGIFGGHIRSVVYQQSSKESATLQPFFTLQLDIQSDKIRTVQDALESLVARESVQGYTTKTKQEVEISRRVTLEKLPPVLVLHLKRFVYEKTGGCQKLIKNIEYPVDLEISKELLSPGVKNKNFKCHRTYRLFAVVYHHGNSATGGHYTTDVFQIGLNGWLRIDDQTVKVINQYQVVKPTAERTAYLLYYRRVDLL
Method in brief: as §1

USP15 = biological target: T6, USP15 (UniProt Q9Y4E8)
T6 sequence (whole entry): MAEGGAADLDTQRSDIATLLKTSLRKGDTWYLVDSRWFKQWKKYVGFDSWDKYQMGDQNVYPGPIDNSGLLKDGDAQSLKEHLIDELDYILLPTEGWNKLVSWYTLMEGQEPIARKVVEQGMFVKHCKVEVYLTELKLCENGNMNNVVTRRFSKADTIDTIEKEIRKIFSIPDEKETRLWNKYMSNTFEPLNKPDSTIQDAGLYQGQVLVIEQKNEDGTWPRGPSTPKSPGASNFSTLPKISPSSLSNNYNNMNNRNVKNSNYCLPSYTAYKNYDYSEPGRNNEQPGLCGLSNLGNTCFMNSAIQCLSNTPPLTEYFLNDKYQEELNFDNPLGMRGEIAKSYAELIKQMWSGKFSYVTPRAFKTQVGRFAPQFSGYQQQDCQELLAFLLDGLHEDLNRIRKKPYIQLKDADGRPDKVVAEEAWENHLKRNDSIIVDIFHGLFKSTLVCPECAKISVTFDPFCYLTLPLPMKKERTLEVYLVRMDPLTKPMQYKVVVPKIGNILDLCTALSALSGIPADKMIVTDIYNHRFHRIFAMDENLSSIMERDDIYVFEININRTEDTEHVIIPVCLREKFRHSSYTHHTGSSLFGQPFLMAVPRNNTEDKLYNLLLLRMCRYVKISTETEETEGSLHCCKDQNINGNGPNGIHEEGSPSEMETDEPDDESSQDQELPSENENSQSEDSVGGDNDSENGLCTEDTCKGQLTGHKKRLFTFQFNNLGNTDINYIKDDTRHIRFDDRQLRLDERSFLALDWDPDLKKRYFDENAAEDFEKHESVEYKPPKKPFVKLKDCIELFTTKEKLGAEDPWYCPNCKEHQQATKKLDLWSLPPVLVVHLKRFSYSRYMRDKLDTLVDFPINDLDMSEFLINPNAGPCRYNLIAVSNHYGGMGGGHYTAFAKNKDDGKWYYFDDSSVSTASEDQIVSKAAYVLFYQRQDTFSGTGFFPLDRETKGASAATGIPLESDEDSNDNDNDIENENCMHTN
Method in brief: as §1

USP16 = USP16 (UniProt Q9Y5T5)
USP16, sequence (Q9Y5T5 whole entry, looked up): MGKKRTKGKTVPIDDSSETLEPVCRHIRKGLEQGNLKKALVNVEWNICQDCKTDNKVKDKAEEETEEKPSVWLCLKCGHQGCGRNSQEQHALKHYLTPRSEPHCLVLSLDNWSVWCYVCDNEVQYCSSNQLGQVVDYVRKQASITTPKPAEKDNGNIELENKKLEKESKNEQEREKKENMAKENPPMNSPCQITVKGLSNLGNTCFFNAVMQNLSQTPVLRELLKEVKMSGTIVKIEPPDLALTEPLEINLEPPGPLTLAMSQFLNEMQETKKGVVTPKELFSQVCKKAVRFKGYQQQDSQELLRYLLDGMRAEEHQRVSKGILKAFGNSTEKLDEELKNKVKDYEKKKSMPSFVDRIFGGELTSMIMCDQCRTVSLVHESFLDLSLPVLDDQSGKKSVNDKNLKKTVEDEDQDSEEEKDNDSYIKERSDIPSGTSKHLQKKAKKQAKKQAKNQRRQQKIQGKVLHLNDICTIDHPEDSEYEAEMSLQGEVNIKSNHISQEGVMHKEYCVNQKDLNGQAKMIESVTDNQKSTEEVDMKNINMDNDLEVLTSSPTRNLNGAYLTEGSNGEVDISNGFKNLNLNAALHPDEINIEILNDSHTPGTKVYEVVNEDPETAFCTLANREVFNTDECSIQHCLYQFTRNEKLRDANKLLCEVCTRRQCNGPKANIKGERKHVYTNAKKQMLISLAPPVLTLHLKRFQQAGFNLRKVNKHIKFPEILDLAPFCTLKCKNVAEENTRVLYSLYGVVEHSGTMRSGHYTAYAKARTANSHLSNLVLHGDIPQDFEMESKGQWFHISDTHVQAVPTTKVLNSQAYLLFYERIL
Method in brief: as §1

Measured: log2 ratio of Biotin-Ahx-Ub-VS probe labelling

CCC1c2ccsc2CCN1C(=O)CCl (stereo not given)
inactive: OTUD6B -0.158 | OTUD7B -0.505 | PRPF8 0.237 | PSMD7 -0.0765 | UCHL3 -0.00293 | UCHL5 -0.25 | USP10 -0.134 | USP15 -0.298 | USP16 -0.5
active: UCHL1 -1.35
